Screening data as filed in PubChem BioAssay.
Fluor 339 460 = intrinsic fluorescence of library compounds, ex339/em460 – biochemical, MLSMR library, data from DPM-DC assay, artefact control, profiling panel; AID 709; hit rate 5.5% among 65,000; fluorescence fold increase at 10 µM; compound autofluorescence, ex339/em460 nm, NADH buffer; stronger effect = higher value; 1 = no-compound wells, NADH background;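 active means at 10 µM, mean starting fluorescence two-fold or more over control wells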;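 further: signal is the first read of a kinetic run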
NADH coupling = inhibitors of enzymes used to reach an NAD/NADH endpoint; hit rate 0.02% among 65,000; coupled PK/LDH NADH assays, four targets; IC50, µM (top dose mostly 10 µM), inactives show at the highest dose inhibition;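 active means single-dose screening hits from any of four coupled enzyme assays that gave an IC50 when retested across doses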;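 further: the DPM-DC format reads NADH fluorescence rather than 340 nm absorbance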
A340 absorber = compound absorbs light at 340 nm; compound absorbance at 340 nm, fold over control; fold change at 10 µM; 65,000 tested, under 10 active; AID 708;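 active means at 10 µM dose, initial 340 nm absorbance at least 2 fold that of control wells; inactive means change under 2 fold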;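 further: initial absorbance extrapolated from kinetic A340 decline of NADH oxidation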
Spn PMK inh = inhibitors of Streptococcus pneumoniae phosphomevalonate kinase. purified PMK, PK/LDH-coupled NADH absorbance 340 nm. hit rate 0.49% among 65,000. AID 539. inhibition, % at 10 µM;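 active means top-ranked compounds by inhibition in the single 10 µM screen, taking a fixed number of the strongest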;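 further: 0% = full reaction with DMSO carrier and 100% = background rate without enzyme reaction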
Spn MK inh = blocks S. pneumoniae mevalonate kinase | purified MK, PK/LDH-coupled NADH absorbance 340 nm | hit rate 0.48% among 65,000 | AID 555 | inhibition, % at 10 µM;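 active means ranked among the strongest by inhibition in the single 10 µM screen, a fixed top-ranked set picked for dose follow-up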
DPM-DC inhibit = blocks S. pneumoniae diphosphomevalonate decarboxylase; hit rate 0.49% among 65,000; purified DPM-DC, PK/LDH coupled NADH fluorescence; calls only at 10 µM;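 active means the 320 compounds with the highest percent inhibition in the single-dose primary screen, excluding strongly autofluorescent ones, cut at about 32% in these data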;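 further: kinetic rate of NADH fluorescence loss reporting ADP formed by the decarboxylase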
The depositor's hits bear a star; i = inactive; . = no result given; + = active, no number; [ ] = dose if it differs, or a comment. Only some compounds are listed: those with a hit (about 6.5% of all), similar ones and a draw of the others.

SMILES	Fluor 339 460	NADH coupling	A340 absorber	Spn PMK inh	Spn MK inh	DPM-DC inhibit
Cc1cc(=O)oc2cc(OCC(=O)NCCCN3CCOCC3)ccc12	1.8	8%	1.1	5	7	i
Cc1ccc(O)c(C(=O)c2cc(C#N)c(=O)n(CC3CCCO3)c2)c1 (stereo not drawn)	1	5%	1	17	3	i
O=C(O)CCc1nn2cc(-c3ccccc3)nc2[nH]c1=O	2.4*	4%	1.1	4	3	.
COc1ccc(-c2nc(C#N)c(NCCCN3CCOCC3)o2)cc1	2.1*	2%	1.1	0	4	.
Cc1nc(-c2cnn(-c3ccccc3)c2)c2cc(C)oc2n1	2.7*	2%	1	4	0	+[fluoresces]
NC(=O)C1CCCN(C(=O)Nc2cccc3ccccc23)C1 (stereo not drawn)	2.3*	4%	1.1	0	4	i
CCOC(=O)C1CCN(C(=O)Nc2ccc3nc(C)c(C)nc3c2)CC1	2.9*	3%	1	12	5	.
COc1cc(-c2nnc3sc(-c4ccccn4)nn23)cc(OC)c1OC	1.1	3%	1	2	7	i
Cc1cc(C)n(-c2nc3ccccc3n3cnnc23)n1	1.1	8%	1.1	12	11	i
Cc1c2c(nc3c(C(=O)NC4CCCCC4C)cnn13)CCCC2 (stereo not drawn)	4.4*	16%	1	29*	3	.
CNc1oc(-c2ccc(Cl)cc2)nc1C#N	2.4*	7%	1.1	14	0	.
COc1cc(S(=O)(=O)N2CCN(C(=O)c3ccccc3F)CC2)c(OC)cc1NC(C)=O	1.1	5%	1.1	11	3	i
N#Cc1c(N)nc2c(c1-c1ccncc1)CCCCC2	1.5	5%	1	15	8	i
CCN1CCN(Cc2nc3c(c(=O)n(C)c(=O)n3C)n2Cc2ccc(Cl)cc2Cl)CC1	1	2%	1	6	0	i
O=c1oc2c(CN3CCOCC3)c(O)c(Cl)cc2c2c1CCCC2	3.8*	11%	1.1	13	9	.
O=C1CCCN1CN(C(=O)c1ccccc1)c1ccc(F)cc1	1.1	1%	1	0	4	i
Cc1ccc(-c2cn3c(=S)[nH]nc3s2)cc1	1	46%	1.1	16	99*	i
CCCCn1c(-c2ccccc2)nc2c(=O)n(C)c(=O)[nH]c21	3.7*	5%	1	7	2	.
CCOC(=O)c1c(C)n(OCc2ccccc2)c2ccc3nonc3c12	2.2*	6%	1	10	2	.
CCc1cc(=O)oc2cc(C)c(CN3CCCCC3)c(O)c12	1.1	0%	1.1	0	0	i
CCn1c(=O)c2cc(C(=O)N3CCCC3)sc2c2ccccc21	2.1*	2%	1.2	1	3	.
CCC1SC2=NC(C)=C(C(=O)OCCOC)C(c3ccc(C(=O)OC)cc3)N2C1=O (stereo not drawn)	1	3%	1.1	10	0	i
O=c1[nH]c2ccccc2cc1-c1noc(-c2cccnc2)n1	4.2*	7%	1.1	6	8	.
CCc1cccc(NC2c3ccccc3C(=O)N2c2cccnc2)c1 (stereo not drawn)	1.1	5%	1	11	3	i
CCCCCCOC(=O)C(C#N)c1nc2ccccc2nc1N1CCN(C)CC1 (stereo not drawn)	3.9*	8%	1	10	5	.
SMILES	Fluor 339 460	NADH coupling	A340 absorber	Spn PMK inh	Spn MK inh	DPM-DC inhibit
CCCCS(=O)(=O)Nc1ccc2ncn(C)c(=O)c2c1	3.5*	8%	1	9	7	.
O=C(Nc1c(C(=O)NCc2ccco2)cnn1-c1ccccc1)c1ccc(F)cc1	1.1	2%	1.1	13	3	i
CCCC(=O)c1c(NC(C)C)cc(C)oc1=O	1.1	3%	1	4	4	i
COc1ccccc1-c1cc(C(F)(F)F)nc(S(=O)(=O)CCCC(=O)Nc2cc(C)on2)n1	3.7*	3%	1	5	0	.
Cc1ccc(OCc2nc(C#N)c(NCc3ccco3)o2)cc1	1.1	7%	1	16	5	i
O=C(O)CN1CCN(Cc2ccc(F)cc2Cl)C1=O	1	5%	0.98	14	0	i
O=C1c2ccccc2C(=O)N1Cc1nc2ccccc2c(=O)n1CCN1CCOCC1	1.1	4%	0.99	16	12	i
COc1ccccc1OCc1nc2c3c(-c4ccccc4)c(-c4ccccc4)oc3ncn2n1	3.2*	2%	1.2	1	2	.
Cc1ccc2c(c1)-c1ccccc1S(=O)(=O)N2	3.7*	5%	1	0	10	.
COC(=O)Cc1c(C)c2ccc(OCC(C)=O)c(C)c2oc1=O	3.8*	7%	1.1	8	6	.
CCc1c(C)sc(NC(=O)c2cccs2)c1C(=O)OC(C)C	2.1*	12%	1.1	13	10	.
COC(=O)C1(C)Nc2ccccc2C(=O)N1c1ccccc1OC (stereo not drawn)	2.1*	15%	1.1	25	5	.
Cc1cc2nsnc2c(S(=O)(=O)NCC(=O)O)c1C	1.1	6%	1.1	10	6	i
O=C(Nc1ccc2oc(-c3ccccc3)nc2c1)c1ccc2c(c1)OCCO2	3.2*	5%	1	12	0	i
COC(=O)c1cc(-c2cccc(OC)c2)on1	1.1	4%	0.96	10	3	i
O=C(Cc1ccccc1)N1CCN(C(=O)c2cccs2)CC1	1.1	5%	0.98	10	5	i
O=C(Nc1ccccc1C(=O)Nc1ccccc1C(=O)NCc1ccco1)c1ccco1	2.3*	5%	1.1	0	8	i
C=CCOC(=O)C1=C(C)NC(SCC(=O)Nc2ccc(C)c(Cl)c2)=C(C#N)C1c1ccco1 (stereo not drawn)	2.3*	4%	1.1	7	0	.
CCOC(=O)C1CCN(S(=O)(=O)c2cccc(-c3cn4cccc(C)c4n3)c2)CC1	1.4	2%	1	0	4	i
COc1ccccc1-c1cc(C(F)(F)F)nc(S(=O)(=O)CCCC(=O)NC(C)C)n1	1.9	11%	1.1	17	7	i
CC1Cc2nc(SCC(=O)Nc3ccc4c(c3)OCO4)n(CCc3ccccc3)c(=O)c2S1 (stereo not drawn)	0.92	13%	1.1	3	1	+
O=C(Nc1ccc(-c2nc3ncccc3o2)cc1)c1ccco1	2.6*	20%	1.4	5	11	+
CCC(=O)Oc1ccc2c(C)cc(=O)oc2c1C	2.1*	5%	0.98	12	7	+[fluoresces]
CCC(=O)N1CCN(c2ccccc2NC(=O)COc2cc(C)ccc2C(C)C)CC1	1.1	6%	1	11	7	i
